Tests used:
Experiment in all cases: DAPPL (digital affinity profiling via proximity ligation, sequencing); 10 mM Tris-HCl pH 7.5, 50 mM NaCl, 1 mM DTT, 4% glycerol, room temperature, 30 min; GST-TFs on glutathione beads, 16-mer random dsDNA library, 0.1% formaldehyde crosslink after washing; high values mean tight binding
Conditions in all cases: protein: recombinant; tags: N-terminal GST; dsDNA, one strand shown
[1] = biological target: T1, ELK1 (Homo sapiens, UniProt P19419 1-428)
T1 sequence: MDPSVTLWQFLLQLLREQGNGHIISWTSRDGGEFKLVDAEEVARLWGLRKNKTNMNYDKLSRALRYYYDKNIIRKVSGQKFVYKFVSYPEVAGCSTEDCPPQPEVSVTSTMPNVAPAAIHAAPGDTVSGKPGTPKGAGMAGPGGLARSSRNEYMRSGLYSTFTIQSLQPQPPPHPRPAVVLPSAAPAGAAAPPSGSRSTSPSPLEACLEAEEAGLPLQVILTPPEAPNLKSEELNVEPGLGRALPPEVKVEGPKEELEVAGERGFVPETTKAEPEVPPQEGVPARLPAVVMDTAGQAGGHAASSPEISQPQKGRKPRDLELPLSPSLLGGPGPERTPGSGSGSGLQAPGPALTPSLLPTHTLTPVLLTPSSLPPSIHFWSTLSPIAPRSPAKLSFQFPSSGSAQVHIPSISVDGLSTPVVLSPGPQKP
In short: (§1)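 A tag-only sample was pooled with DNA-barcoded human transcription factors that had been expressed in yeast as GST fusions and captured on glutathione beads. The pools were incubated for 30 min at room temperature with 200 nmole of a random double-stranded 16-mer DNA library in Tris/NaCl/DTT/glycerol buffer, then washed, crosslinked with 0.1% formaldehyde, proximity-ligated (BsaI/T4 ligase, 1 h, 37 °C), PCR-amplified and sequenced on an Illumina NextSeq500. Binding signal is each hexamer's read frequency for a factor divided by its frequency for the tag-only sample.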

[2] = biological target: T2, GABPA (Homo sapiens, UniProt Q06546 1-454)
T2 sequence: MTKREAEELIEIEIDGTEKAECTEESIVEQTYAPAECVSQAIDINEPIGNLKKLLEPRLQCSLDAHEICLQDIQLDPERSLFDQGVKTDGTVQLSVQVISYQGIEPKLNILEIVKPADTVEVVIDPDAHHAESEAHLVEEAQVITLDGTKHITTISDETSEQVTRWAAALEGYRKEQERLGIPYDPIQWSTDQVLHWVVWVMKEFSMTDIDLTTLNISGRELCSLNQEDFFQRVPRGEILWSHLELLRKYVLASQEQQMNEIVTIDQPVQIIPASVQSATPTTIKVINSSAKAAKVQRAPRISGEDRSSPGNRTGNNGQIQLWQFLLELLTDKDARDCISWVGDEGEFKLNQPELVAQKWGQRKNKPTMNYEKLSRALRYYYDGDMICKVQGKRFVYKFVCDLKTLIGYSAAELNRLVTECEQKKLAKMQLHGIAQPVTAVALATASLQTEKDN
In short: as §1

[3] = biological target: T3, ERG (Homo sapiens, UniProt P11308 1-479)
T3 sequence: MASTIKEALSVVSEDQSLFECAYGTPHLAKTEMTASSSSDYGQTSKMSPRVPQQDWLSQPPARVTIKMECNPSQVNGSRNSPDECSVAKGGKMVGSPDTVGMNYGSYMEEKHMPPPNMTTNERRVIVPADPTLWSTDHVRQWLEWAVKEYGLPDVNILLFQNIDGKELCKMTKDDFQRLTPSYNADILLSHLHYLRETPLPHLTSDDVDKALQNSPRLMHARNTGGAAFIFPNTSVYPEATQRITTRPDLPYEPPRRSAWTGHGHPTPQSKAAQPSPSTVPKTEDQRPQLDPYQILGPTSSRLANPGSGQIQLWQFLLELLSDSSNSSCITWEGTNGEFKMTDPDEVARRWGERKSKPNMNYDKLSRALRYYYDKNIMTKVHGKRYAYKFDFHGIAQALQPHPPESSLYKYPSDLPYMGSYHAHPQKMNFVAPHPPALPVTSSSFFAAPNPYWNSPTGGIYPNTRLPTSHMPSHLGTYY
In short: as §1

[4] = biological target: ELF1 (Homo sapiens, UniProt P32519 1-619)
In short: as §1

[5] = biological target: T4, EHF (Homo sapiens, UniProt Q9NZC4 1-300)
T4 sequence: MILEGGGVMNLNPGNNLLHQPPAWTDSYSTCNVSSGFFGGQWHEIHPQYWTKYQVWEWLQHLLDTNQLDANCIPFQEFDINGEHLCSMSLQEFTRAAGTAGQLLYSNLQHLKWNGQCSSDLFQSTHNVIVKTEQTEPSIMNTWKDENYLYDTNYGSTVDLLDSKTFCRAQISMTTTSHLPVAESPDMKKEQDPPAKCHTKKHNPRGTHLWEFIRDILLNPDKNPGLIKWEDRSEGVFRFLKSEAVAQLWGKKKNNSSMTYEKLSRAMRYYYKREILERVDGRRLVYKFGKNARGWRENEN
In short: as §1

[6] = biological target: SPIB (Homo sapiens, UniProt Q01892 1-262)
In short: as §1

[7] = biological target: T5, FEV (Homo sapiens, UniProt Q99581 1-238)
T5 sequence: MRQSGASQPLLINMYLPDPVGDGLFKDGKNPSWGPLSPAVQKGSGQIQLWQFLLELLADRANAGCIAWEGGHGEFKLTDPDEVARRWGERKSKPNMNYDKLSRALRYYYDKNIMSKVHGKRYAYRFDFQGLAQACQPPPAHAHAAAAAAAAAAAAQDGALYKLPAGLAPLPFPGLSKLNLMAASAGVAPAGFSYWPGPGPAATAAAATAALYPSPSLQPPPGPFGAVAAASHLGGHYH
In short: as §1

[8] = biological target: ETV5 (Homo sapiens, UniProt P41161 1-510)
In short: as §1

[9] = biological target: ELF4 (Homo sapiens, UniProt Q99607 1-663)
In short: as §1

[10] = biological target: T6, ELK4 (Homo sapiens, UniProt P28324-2 1-405)
T6 sequence: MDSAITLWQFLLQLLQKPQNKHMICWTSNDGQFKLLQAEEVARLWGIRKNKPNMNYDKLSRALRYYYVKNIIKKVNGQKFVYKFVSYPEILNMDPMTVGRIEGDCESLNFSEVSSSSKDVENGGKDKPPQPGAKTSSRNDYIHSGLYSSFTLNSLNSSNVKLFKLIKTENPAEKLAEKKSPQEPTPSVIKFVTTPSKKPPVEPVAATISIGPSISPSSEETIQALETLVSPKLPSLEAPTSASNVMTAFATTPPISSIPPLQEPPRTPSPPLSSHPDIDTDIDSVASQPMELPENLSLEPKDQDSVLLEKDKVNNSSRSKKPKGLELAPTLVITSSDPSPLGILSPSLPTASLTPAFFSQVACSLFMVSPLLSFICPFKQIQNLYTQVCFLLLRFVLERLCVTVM
In short: as §1

[11] = biological target: T7, ELF3 (Homo sapiens, UniProt P78545 1-371)
T7 sequence: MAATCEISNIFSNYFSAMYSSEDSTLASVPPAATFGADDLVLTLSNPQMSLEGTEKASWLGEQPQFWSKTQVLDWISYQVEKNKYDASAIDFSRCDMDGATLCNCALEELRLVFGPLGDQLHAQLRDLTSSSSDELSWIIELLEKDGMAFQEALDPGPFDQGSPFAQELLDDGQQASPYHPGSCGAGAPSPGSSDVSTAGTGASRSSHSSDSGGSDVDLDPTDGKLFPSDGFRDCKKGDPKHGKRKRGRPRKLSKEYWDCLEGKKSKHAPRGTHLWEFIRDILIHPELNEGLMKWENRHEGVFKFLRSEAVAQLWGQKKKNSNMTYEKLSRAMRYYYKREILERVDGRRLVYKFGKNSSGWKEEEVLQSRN
In short: as §1

[12] = biological target: ETV1 (Homo sapiens, UniProt P50549 1-477)
In short: as §1

[13] = biological target: T8, ERF (Homo sapiens, UniProt P50548 1-548)
T8 sequence: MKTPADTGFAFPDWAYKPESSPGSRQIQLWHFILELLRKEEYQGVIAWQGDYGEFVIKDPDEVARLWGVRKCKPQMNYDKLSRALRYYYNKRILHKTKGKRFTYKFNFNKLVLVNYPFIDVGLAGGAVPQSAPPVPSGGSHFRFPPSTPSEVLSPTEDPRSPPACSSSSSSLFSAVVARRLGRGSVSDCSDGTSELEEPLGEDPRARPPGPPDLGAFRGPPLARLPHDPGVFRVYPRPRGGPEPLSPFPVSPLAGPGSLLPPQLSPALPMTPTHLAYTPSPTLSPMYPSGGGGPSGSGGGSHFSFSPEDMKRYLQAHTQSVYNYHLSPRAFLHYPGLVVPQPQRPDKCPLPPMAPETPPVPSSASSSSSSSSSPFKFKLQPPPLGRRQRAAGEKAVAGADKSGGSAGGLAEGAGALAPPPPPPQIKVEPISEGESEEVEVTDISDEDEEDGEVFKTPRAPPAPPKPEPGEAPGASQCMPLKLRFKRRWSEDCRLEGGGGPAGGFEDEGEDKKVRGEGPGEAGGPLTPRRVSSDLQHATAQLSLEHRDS
In short: as §1

[14] = biological target: T9, ETV3L (Homo sapiens, UniProt Q6ZN32 1-361)
T9 sequence: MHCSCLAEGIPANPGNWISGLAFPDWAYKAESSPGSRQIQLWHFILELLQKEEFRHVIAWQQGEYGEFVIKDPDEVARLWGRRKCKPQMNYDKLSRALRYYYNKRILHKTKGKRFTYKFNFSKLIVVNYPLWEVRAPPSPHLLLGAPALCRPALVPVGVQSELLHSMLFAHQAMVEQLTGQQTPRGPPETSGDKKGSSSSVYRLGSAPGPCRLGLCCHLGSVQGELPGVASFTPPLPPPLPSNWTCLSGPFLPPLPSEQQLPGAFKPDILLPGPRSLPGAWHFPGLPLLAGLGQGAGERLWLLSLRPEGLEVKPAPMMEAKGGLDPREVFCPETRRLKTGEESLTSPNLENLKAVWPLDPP
In short: as §1

[15] = biological target: T10, ETS2 (Homo sapiens, UniProt P15036 1-469)
T10 sequence: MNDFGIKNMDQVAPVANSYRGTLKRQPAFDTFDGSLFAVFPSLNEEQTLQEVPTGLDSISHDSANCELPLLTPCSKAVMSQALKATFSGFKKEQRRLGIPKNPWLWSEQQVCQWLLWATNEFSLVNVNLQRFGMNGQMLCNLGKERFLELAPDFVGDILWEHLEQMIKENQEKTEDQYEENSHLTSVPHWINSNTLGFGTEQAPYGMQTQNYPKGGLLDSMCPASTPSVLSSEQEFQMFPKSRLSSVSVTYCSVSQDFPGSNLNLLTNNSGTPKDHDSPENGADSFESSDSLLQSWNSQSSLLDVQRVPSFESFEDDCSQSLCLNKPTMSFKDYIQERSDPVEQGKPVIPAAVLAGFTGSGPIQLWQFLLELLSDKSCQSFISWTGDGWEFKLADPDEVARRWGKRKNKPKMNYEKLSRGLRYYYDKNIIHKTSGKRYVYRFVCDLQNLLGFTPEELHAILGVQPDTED
In short: as §1

[16] = biological target: T11, SPDEF (Homo sapiens, UniProt O95238 1-335)
T11 sequence: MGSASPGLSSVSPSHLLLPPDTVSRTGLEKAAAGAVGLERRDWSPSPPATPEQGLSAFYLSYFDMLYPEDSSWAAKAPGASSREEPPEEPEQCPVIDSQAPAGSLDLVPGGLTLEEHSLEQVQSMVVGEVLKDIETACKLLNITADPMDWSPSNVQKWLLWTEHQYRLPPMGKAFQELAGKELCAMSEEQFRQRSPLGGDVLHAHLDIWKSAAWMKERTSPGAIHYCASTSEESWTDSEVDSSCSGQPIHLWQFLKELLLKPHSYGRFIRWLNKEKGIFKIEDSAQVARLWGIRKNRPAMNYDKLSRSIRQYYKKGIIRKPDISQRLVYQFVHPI
In short: as §1

[17] = biological target: T12, ETV3 (Homo sapiens, UniProt P41162-2 1-143)
T12 sequence: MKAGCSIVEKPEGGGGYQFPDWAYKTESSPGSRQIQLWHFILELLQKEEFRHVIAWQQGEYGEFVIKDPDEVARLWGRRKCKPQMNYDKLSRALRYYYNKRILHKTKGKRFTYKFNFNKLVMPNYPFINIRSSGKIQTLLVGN
In short: as §1

[18] = biological target: ETV6 (Homo sapiens, UniProt P41212 1-452)
In short: as §1

ETV6, sequence (P41212 whole entry): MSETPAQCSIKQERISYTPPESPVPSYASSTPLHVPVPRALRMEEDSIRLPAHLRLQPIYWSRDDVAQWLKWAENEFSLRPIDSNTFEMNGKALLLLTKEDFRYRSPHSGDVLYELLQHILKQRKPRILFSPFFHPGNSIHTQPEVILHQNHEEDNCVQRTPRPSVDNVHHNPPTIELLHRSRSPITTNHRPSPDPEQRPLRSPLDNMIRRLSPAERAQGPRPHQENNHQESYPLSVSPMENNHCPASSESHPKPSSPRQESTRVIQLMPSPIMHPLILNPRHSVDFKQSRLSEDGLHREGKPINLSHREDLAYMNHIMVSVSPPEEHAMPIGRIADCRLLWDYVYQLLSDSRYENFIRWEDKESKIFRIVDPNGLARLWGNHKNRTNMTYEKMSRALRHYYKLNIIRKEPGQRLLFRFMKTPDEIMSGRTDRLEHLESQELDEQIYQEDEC
ETV1, sequence (P50549 whole entry): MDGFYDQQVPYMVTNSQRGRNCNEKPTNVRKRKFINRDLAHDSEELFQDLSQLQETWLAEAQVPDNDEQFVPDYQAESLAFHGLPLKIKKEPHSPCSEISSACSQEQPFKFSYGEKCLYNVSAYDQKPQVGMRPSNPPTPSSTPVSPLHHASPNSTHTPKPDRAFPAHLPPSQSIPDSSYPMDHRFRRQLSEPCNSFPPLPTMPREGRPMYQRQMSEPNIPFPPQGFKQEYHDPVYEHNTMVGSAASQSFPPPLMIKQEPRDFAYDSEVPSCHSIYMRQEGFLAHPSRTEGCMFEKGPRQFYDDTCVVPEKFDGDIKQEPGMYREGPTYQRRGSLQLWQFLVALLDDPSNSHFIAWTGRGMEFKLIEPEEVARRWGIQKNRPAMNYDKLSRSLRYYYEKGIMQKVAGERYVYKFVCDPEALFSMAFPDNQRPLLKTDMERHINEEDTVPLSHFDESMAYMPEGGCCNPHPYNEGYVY
SPIB, sequence (Q01892 whole entry): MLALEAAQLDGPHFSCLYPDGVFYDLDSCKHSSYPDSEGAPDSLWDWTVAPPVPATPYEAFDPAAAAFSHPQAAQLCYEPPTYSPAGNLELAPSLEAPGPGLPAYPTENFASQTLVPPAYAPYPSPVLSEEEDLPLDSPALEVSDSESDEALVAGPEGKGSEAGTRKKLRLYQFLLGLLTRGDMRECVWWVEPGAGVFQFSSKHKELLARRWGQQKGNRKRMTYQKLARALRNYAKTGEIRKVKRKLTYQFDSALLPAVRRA
ELF1, sequence (P32519 whole entry): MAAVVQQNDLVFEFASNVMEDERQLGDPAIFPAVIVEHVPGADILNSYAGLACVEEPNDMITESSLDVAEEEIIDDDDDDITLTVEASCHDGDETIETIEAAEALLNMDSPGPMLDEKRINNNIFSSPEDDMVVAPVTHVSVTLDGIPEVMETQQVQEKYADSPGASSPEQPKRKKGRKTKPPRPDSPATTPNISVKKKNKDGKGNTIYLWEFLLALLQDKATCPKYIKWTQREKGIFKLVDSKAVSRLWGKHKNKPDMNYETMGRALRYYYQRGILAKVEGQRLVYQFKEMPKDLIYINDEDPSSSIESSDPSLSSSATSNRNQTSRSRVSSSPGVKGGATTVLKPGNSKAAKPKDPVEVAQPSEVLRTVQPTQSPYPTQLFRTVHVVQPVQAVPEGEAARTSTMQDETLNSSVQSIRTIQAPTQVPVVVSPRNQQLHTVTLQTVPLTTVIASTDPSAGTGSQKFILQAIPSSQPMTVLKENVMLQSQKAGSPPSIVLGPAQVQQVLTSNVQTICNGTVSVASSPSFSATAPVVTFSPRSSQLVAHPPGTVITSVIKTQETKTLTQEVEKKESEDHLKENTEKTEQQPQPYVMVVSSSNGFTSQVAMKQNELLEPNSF
ELF4, sequence (Q99607 whole entry): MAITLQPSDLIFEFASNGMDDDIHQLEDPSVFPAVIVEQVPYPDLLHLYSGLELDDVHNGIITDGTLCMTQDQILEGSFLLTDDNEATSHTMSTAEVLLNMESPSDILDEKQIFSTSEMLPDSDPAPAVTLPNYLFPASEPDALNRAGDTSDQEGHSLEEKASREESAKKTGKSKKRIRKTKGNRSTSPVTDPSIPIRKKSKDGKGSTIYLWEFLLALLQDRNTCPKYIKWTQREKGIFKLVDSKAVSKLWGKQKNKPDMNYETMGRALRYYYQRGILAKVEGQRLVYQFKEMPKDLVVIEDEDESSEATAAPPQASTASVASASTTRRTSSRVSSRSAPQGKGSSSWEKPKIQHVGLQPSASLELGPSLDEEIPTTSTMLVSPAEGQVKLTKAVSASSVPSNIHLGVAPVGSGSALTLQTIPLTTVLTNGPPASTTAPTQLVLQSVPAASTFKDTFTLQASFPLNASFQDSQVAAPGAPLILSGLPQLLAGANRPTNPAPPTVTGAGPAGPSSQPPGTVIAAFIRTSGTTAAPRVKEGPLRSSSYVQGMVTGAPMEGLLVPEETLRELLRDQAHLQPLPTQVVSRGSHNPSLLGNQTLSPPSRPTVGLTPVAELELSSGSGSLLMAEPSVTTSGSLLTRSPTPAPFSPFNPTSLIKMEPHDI
ETV5, sequence (P41161 whole entry): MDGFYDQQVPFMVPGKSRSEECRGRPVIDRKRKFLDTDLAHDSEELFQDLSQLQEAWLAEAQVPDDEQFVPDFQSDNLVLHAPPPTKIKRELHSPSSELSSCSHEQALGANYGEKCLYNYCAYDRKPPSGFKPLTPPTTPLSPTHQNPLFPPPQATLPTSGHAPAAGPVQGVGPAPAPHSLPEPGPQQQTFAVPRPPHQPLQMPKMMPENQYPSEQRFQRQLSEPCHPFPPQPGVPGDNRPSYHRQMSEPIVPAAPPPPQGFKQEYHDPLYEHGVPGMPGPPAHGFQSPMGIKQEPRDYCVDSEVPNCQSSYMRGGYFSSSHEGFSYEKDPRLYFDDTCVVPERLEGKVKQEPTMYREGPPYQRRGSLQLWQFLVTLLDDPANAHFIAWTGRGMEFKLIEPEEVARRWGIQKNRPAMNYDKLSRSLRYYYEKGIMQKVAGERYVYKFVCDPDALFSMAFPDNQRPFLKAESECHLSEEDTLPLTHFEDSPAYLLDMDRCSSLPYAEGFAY

CACCGG
binding signal [1]: 1.16 fold enrichment (6-mer frequency, TF over GST control)
binding signal [2]: 1.04 fold enrichment (6-mer frequency, TF over GST control)
binding signal [3]: 1.27 fold enrichment (6-mer frequency, TF over GST control)
binding signal [4]: 1.09 fold enrichment (6-mer frequency, TF over GST control)
binding signal [5]: 1.13 fold enrichment (6-mer frequency, TF over GST control)
binding signal [6]: 1.16 fold enrichment (6-mer frequency, TF over GST control)
binding signal [7]: 1.75 fold enrichment (6-mer frequency, TF over GST control)
binding signal [8]: 1.21 fold enrichment (6-mer frequency, TF over GST control)
binding signal [9]: 1.16 fold enrichment (6-mer frequency, TF over GST control)
binding signal [10]: 1.05 fold enrichment (6-mer frequency, TF over GST control)
binding signal [11]: 1.17 fold enrichment (6-mer frequency, TF over GST control)
binding signal [12]: 1.21 fold enrichment (6-mer frequency, TF over GST control)
binding signal [13]: 1.08 fold enrichment (6-mer frequency, TF over GST control)
binding signal [14]: 1.14 fold enrichment (6-mer frequency, TF over GST control)
binding signal [15]: 1.17 fold enrichment (6-mer frequency, TF over GST control)
binding signal [16]: 1.08 fold enrichment (6-mer frequency, TF over GST control)
binding signal [17]: 1.14 fold enrichment (6-mer frequency, TF over GST control)
binding signal [18]: 1.09 fold enrichment (6-mer frequency, TF over GST control)

From article PMC7862700, “An all-to-all approach to the identification of sequence-specific readers for epigenetic DNA modifications on cytosine”
